# Data taken from PubChem BioAssay.
# Test: basal RPMI8226 viability, no added stimulus, profiling panel, cell-based, calcein-AM fluorescence, 48 h, PK04 Diversity Set (AID 1166);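 also: cells grown under basal conditions without added stimulus; test concentration not given here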
# Conditions: RPMI8226 myeloma viability, higher = more signal
row,SMILES,z-score
1,COCCOC(=O)N1C(=O)[C@@]2(c3cc(C#CCNC(N)=O)ccc31)[C@H](C(=O)N1CCc3cc(OC)c(OC)cc3C1)[C@H]1C(=O)O[C@H](c3ccccc3)[C@H](c3ccccc3)N1[C@@H]2c1ccc(OCCO)cc1,0.115
2,CCOC(=O)C1=CC[C@@H](c2ccccc2)N(S(=O)(=O)c2ccc(C)cc2)[C@H]1C(=O)OCC,0.0651
3,O=C(CS)NCCCCCCNC(=O)[C@@H]1C[C@@H]2C(=O)N3CCC[C@H]3C(=O)N2[C@@H]1c1ccc(O)cc1,0.412
4,CCOC(=O)C1=CCC(c2ccc([N+](=O)[O-])cc2)N(S(=O)(=O)c2ccc(C)cc2)C1 (centres undefined),-1.17
5,COCCOC(=O)N1C(=O)[C@@]2(c3cc(C#CCNC(N)=O)ccc31)[C@H](c1ccc(O)cc1)N1[C@H](c3ccccc3)[C@H](c3ccccc3)OC(=O)[C@H]1[C@@H]2C(=O)Nc1nc2ccccc2s1,-0.397
6,O=c1cccc(CCc2ccccc2)o1,-0.709
7,O=C1N(CCS(=O)(=O)c2ccccc2)Cc2ccccc2[C@H]2OC(c3ccc(OCCCO)cc3)=N[C@@]12CCS(=O)(=O)c1ccccc1,0.117
8,CN(C)C(=O)[C@@]1(CCC(=O)OC(C)(C)C)N=C(c2ccc(OCCCO)cc2)O[C@H]1c1ccccc1,-1.48
9,O=C1C2C=CC(C(O)c3ccc(-c4ccccc4)s3)N(n3cnnc3)C2C(=O)N1Cc1ccccc1 (centres undefined),-1.87
10,CC(C)C(O)C1C=CC2C(=O)N(c3ccccc3)C(=O)C2N1Nc1ccc(C#N)cc1 (centres undefined),-1.15
11,COC(=O)c1ccc(C(O)C2C=CC3C(=O)N(C)C(=O)C3N2NC(=O)OC(C)(C)C)o1 (centres undefined),-0.342
12,CCOC(=O)C1=C[C@@H](CC)N(S(=O)(=O)c2ccc(C)cc2)[C@H]1c1ccccc1,-1.37
13,COC(=O)[C@@]1(Cc2ccccc2)[C@H]2c3cc(C(=O)N(C)C)n(Cc4c(-c5ccccc5)noc4C)c3C[C@H]2CN1C(=O)c1ccccc1,-1.09
14,COCCOC(=O)N1C(=O)[C@@]2(c3cc(C#CCNC(N)=O)ccc31)[C@H](c1ccccc1OCCO)N1[C@H](c3ccccc3)[C@H](c3ccccc3)OC(=O)[C@H]1[C@@H]2C(N)=O,0.0352
15,CC(C)N1C(=O)[C@@]2(c3ccc([N+](=O)[O-])cc3)CC(=O)N(CC34CC5CC(CC(C5)C3)C4)[C@@H]2c2ccc(CO)cc21,0.13
16,CC(=O)NCCCC[C@@H]1NC(=O)[C@@H]2C[C@H](C(=O)NCCCCN(C)C)[C@H](c3ccc(O)cc3)N2C1=O,0.93
17,Cc1ccccc1C(O)C1C=CC2C(=O)N(C)C(=O)C2N1N1CCCCC1 (centres undefined),-0.436
18,CCOC(=O)C[C@H]1[C@H](OC(=O)c2ccc(C(=O)c3ccccc3)cc2)[C@@H](NC(=O)C2CCCCC2)c2cc(OCCCO)ccc2N1C(=O)c1ccccc1,-0.681
19,COc1ccc([Si](C)(C)[C@@H]2[C@@H](CC(=O)N3CCC[C@H]3CO)O[C@]3(C(=O)N(C)c4c(Br)cc(C)cc43)[C@H]2C)cc1,-1.04
20,COC(=O)[C@@]1(Cc2ccc(F)cc2)[C@H]2c3cc(C(=O)N4CCCC4)n(Cc4cccc5ccccc45)c3C[C@H]2CN1C(=O)c1ccccc1,-1.07
21,C=CC(COC(C)=O)NS(=O)(=O)c1ccc(Br)cc1 (centres undefined),-0.453
22,CC(C)(C)OC(=O)CC[C@@]1(C(=O)O)N=C(c2ccc(OCCCO)cc2)O[C@@H]1c1ccccc1N=[N+]=[N-],-0.385
23,CCOC(=O)C1=CCC(c2ccc(C#N)cc2)N(S(=O)(=O)c2ccc(C)cc2)C1 (centres undefined),-0.741
24,O=C1OCCC=C[C@H]2OC34C=CCN(Cc5ccccc5)C(=O)[C@H]3N(CCCO)C(=O)[C@@H]4C12 (some centres undefined),-0.0189
25,O=C1OCC=C[C@H]2OC34C=CCN(c5ccc(Cl)cc5)C(=O)[C@H]3N(CCCCCCO)C(=O)[C@@H]4[C@@H]12 (some centres undefined),0.057
26,COC(=O)C(CC#Cc1ccc2c(c1)[C@]1(C(=O)N2)[C@H](c2ccc(OCCO)cc2)N2[C@H](c3ccccc3)[C@H](c3ccccc3)OC(=O)[C@H]2[C@@H]1C(=O)NC[C@H](O)c1ccccc1)C(=O)OC,-1.2
27,CCOC(=O)C1=CC[C@@H](c2ccccc2Cl)N(S(=O)(=O)c2ccc(C)cc2)C1,-1.51
28,O=C1O[C@H](c2ccccc2)[C@H](c2ccccc2)N2[C@H]1[C@@H](C(=O)O)[C@]1(C(=O)Nc3ccc(C#CC4=CCCCC4)cc31)[C@H]2c1ccc(OCCO)cc1,-4.06
29,N#Cc1ccc(NN2C(C(O)c3ccc([N+](=O)[O-])cc3)C=CC3C(=O)N(c4ccccc4)C(=O)C32)cc1 (centres undefined),-0.402
